uPA generation: qHTS for Inhibitors of Cell Surface uPA Generation; 0.31% of 330,000 active; Potency, µM (top dose mostly 38.3 µM), for the others: at the top dose activity change, negative = inhibition, hits mostly inhibitors; cell surface uPA generation assay, qHTS; active = well fitted inhibition curve with a large enough effect; inconclusive = small, poorly fitted or top-dose-only effect; inactive = no such curve, though single readings can be large or run the other way; tested in mouse RAW 264.7 cells; note: potency is the fitted concentration of half-maximal effect; % is set by controls: 0 for no effect and ±100 for the full control effect; nearly all actives have a fitted effect of over 55% in size
TGFb inhibitor: qHTS for Inhibitors of TGF-b; HepG2 CAGA-GFP TGF-b/SMAD3 reporter, GFP fluorescence, 18 h; TGF-beta stimulated, 500 pg/mL final; Potency, µM (titrated, usually from 46.1 µM), for the others: at the top dose activity, negative = inhibition, most hits filed as inhibitors; 1.2% of 410,000 active; note: potency is the fitted concentration of half-maximal effect; % is set by controls: 0 for no effect and ±100 for the full control effect; nearly all actives have a fitted effect of over 65% in size
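Inhibition was scored as loss of TGF-beta-induced (500 pg/mL final, 18 hours, 37 degrees C) GFP in HEPG2 cells carrying a CAGA-GFP reporter, in DMEM with 1% FBS. Well GFP was summed per cell; Activity was normalised to unstimulated and stimulated DMSO wells, then concentration-response fitting.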
ATXN viability: Viability Counterscreen for Primary qHTS for Inhibitors of ATXN expression; S2 cells (HEK-293 line with an ATXN2-luciferase reporter) viability, CellTiter-Fluor protease fluorescence, 24 h; Potency, µM (highest dose often 56.7 µM), usual class: cytotoxic; 0.49% of 400,000 active; note: potency is the fitted concentration of half-maximal effect; nearly all actives have a fitted effect of over 40% in size
ATXN2 expr inh: Primary qHTS for Inhibitors of ATXN expression. HEK-293 ATXN2-luciferase reporter, luminescence, 24 h. Potency, µM (top dose mostly 57 µM), for the others: at the highest dose activity change, negative = inhibition, usual class: inhibitors. 0.72% of 360,000 active. AID 1745845, 2022; note: potency is the fitted concentration of half-maximal effect; % is set by controls: 0 for no effect and ±100 for the full control effect; nearly all actives have a fitted effect of over 55% in size
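qHTS (up to 57 uM final) was run with 24 h compound exposure of reporter cells at 37 °C. Each well was multiplexed: SteadyGlo luminescence measured ATXN2-luciferase expression after a fluorogenic Gly-Phe-AFC viability readout (25 uM final).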
Giardia kill: Small Molecules that selectively kill Giardia lamblia: qHTS. Giardia lamblia trophozoite viability. activity change, % at 7.66 µM, hits read low. 0.15% of 340,000 active. AID 540267, 2011; in the data active = activity change below about -80%; inconclusive = between about -30% and that limit;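 note: parasites exposed to compound for two days anaerobically before the ATP read; % is set by controls: 0 for no effect and ±100 for the full control effect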
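Compounds were tested on trophozoites seeded at 100 cells/well and held 48 hrs at 37 deg C anaerobically. An ATP-based luminescent kit measured the remaining live cells.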
HepG2 viability: qHTS for Inhibitors of TGF-b: Cytotox Counterscreen; HepG2 CAGA-GFP viability, ATP luminescence, 18 h; Potency, µM (top dose mostly 46.1 µM), for inactives: at the highest dose activity change, negative = cytotoxicity, usual class: cytotoxic; 0.76% of 410,000 active; note: potency is the fitted concentration of half-maximal effect
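HepG2 CAGA-GFP cells (1000/well, DMEM with 1% FBS) received compound, then TGF-beta at 500 pg/mL final, and were incubated 18 hours at 37 degrees C. Viability was read by CellTiter-Glo luminescence. Media-only wells were set as complete cell-killing and DMSO as no toxicity.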
* marks the source's active call; other numbers are inactive results; i = inactive; ? = inconclusive; . = not tested or not shown; ! = not active in a repeat; [ ] = remark or other dose. Rows were chosen to be rich in hits. Some 2.6% of all compounds tested hit in one or more screens of this group. Unless noted, calls come from the whole dose curve; as a rule, active = well fitted curve in the direction sought with a large enough effect; inconclusive = small, poorly fitted or top-dose-only effect, or another doubt; inactive = no such curve, though single readings can be large; an effect the other way counts as inactive or inconclusive.

SMILES | uPA generation | TGFb inhibitor | ATXN viability | ATXN2 expr inh | Giardia kill | HepG2 viability
COc1ccccc1CN1CCOc2ccc(CN3CCC(Oc4cccnc4)CC3)cc2C1 | . | . | i | . | . | .
Cc1cc(C(=O)CN2c3cccc4cccc(c34)S2(=O)=O)c(C)n1C | 2µM* | -22.0% | i | -3.6% | 3.1 | 3.8%
C[C@H](CO)N1C[C@H](C)[C@@H](CN(C)Cc2ccccc2)Oc2c(NC(=O)C3CCCCC3)cccc2C1=O | -5.6% | ? | 20µM* | ? | -5.9 | -9.6%
O=C(O)c1cc(Cl)c(Cl)cc1C(=O)N1CCCC1 | 11.8% | 0.8% | i | -5.4% | -90.8* | 1.0%
C[C@]12c3[nH]c4ccccc4c3CCN1C(=O)C(CC(=O)NCc1cccc(C(F)(F)F)c1)C[C@@H]2C(=O)N1CCOCC1 (stereo not given in full) | -15.1% | -32.1% | i | -0.7% | 3.7 | -27.7%
CCN(CC)CCOc1ccc(/C(=C(/Cl)c2ccccc2)c2ccccc2)cc1 | -14.7% | ? | . | 25.1µM*! | -4.8 | 10µM*!
COc1ccccc1-c1ccnc(-n2ncc(C(=O)N[C@H]3CCCCNC3=O)c2C2CC2)n1 | . | . | i | . | . | .
O=C1C(Cl)=C(NS(=O)(=O)c2ccc([N+](=O)[O-])cc2)C(=O)c2ccccc21 | 1.1% | ? | 39.8µM* | 17.8µM* | 18.4 | -190.9%
CN(C)CCN(C(=O)c1cccc2ccccc12)c1nc2cc3c(cc2s1)OCO3 | -11.7% | 0.0% | i | ? | -5.0 | -24.1%
CC(C)c1c(C(=O)Nc2ccccc2)c(-c2ccccc2)c(-c2ccc(F)cc2)n1CC[C@H](O)C[C@@H](O)CC(=O)O | . | . | . | 18.5% | . | .
COc1c(C)cc(Br)cc1C(=O)Nc1ccc(-c2nc3ncccc3o2)cc1 | . | 5.9% | i | -10.1% | . | -21.8%
COc1ccc(-n2sc3ccc(F)cc3c2=O)cc1 | 10µM* | ? | 25.1µM* | ? | -18.2 | -64.7%
Cc1cc(-c2ccnc(-n3ncc(C(=O)NCC4CCCO4)c3C3CC3)n2)c(C)s1 (stereo not given) | . | . | i | . | . | .
COc1ccc(NC(=O)COC(=O)C2CC(=O)N(c3ccc(C)cc3)C2)cc1 (stereo not given) | 3.2% | 1.5% | i | 1.3% | 12.0 | -0.2%
CO[C@H]1C[C@H](O[C@H]2[C@H](C)[C@@H](O[C@@H]3O[C@H](C)C[C@H](N(C)C)[C@H]3O)[C@@H](C)C[C@]3(CO3)C(=O)[C@H](C)[C@@H](O)[C@@H](C)[C@@H](C)OC(=O)[C@@H]2C)O[C@@H](C)[C@@H]1O | . | . | i | . | . | .
O=C(Nc1ccc(-c2nc3cc(NC(=O)c4cccs4)ccc3o2)cc1)c1cccs1 | . | 3.1% | 15.8µM* | 10µM* | 0.4 | 2.3%
CN(C)C(=S)N=c1ssc(=S)n1Cc1ccccc1 | -8.9% | 2.24µM* | ? | -23.3% | -4.4 | -58.6%
COc1ccccc1C(=O)NC(=S)/C=C1/N(C)c2ccccc2C1(C)C | -7.9% | 22.4µM* | ? | 0.0% | 18.4 | -3.3%
CCCCCCSc1ccc(-c2nc3ccc(Cl)cn3c2NCCCC)cc1OC | 1.0% | ? | i | 2.8% | 1.9 | -21.7%
COc1cc(C(CCN2CCCCC2)c2c(OC)cc(OC)c3c(-c4ccccc4)cc(=O)oc23)cc(OC)c1OC (stereo not given) | 13.4% | ? | 25.1µM* | ? | 21.8 | -80.1%
O=[N+]([O-])c1ccc2c(c1)C=C/C2=C\c1ccccc1 | . | 16.7% | . | . | . | 25.9%
CS(=O)(=O)N1CCc2cc(-c3csc(NC(=O)Cc4cccs4)n3)ccc21 | . | ? | ? | 17.8µM* | 3.2 | -35.3%
COc1cc(OC)c2ccc(=O)oc2c1C(CCN1CCCC(C)C1)c1ccc2c(c1)OCO2 (stereo not given) | -9.7% | ? | 28.2µM* | -21.3% | -29.4 | -46.0%
CCOC(=O)COc1ccccc1/C=C\[N+](=O)[O-] | -15.6% | 5.62µM* | . | ? | -12.8 | 8.91µM*
Cc1ccc(S(=O)(=O)N2CCCCC2CCNC(=O)C(=O)NCc2ccco2)cc1 (stereo not given) | -18.8% | 1.5% | i | -17.8% | -3.6 | 11.4%
SMILES | uPA generation | TGFb inhibitor | ATXN viability | ATXN2 expr inh | Giardia kill | HepG2 viability
O=C(CCCCCCC(=O)Nc1cccnc1)NO | . | . | . | 347.9% | . | .
O=C(Nc1cc(F)ccc1F)c1cnn2c1NC(=C1CC1)C=C2C(F)F | . | 8.5% | . | . | . | -2.3%
Cc1ccc(CNc2ncnc3sc(C(=O)N4CCC[C@H]4C(N)=O)c(C)c23)o1 | . | . | i | . | . | .
Oc1ccc(N=Nc2ccc3c(c2)OCCO3)c2cccnc12 | 6.6% | 3.8% | 10µM* | ? | -15.7 | 0.7%
C=CCC[C@@H](Cc1ccc(F)cc1)C(=O)OC[C@@H]1CCCN1C(=O)[C@@H](CC=C)CC(=O)N(CCO)Cc1ccccc1 | -11.3% | ? | ? | ? | -11.8 | 12.6µM*
COc1ccc2nc(NN=C(C)c3ccccn3)cc(C)c2c1 | -9.4% | 1.12µM* | 7.52µM* | ? | ? | -55.5%
NC(=O)c1ccc(-c2nc(-c3ccc4c(c3)OCCO4)c(-c3ccccn3)[nH]2)cc1 | . | . | . | -31.5% | . | .
CCCc1nc2c3ccccc3ccn2c1Cc1cccc(Cl)c1 | . | -72.5% | 35.5µM* | 1.7% | . | -38.2%
O=C(CO)[C@@H](O)[C@H](O)[C@H](O)CO | . | . | i | . | . | .
COc1ccccc1CCNc1ncnc2sc(C(=O)N3CCCCC3)c(C)c12 | . | . | i | . | . | .
CCc1nc2ccc(C(=O)Nc3ccc(OC)c(OC)c3)cn2c1N(C)CCC(C)C | . | 14.1µM* | . | ? | . | 20µM*
CC(C)C1Nc2c(O)cc(Cl)c([N+](=O)[O-])c2C2C=CCC21 (stereo not given) | -12.8% | 12.6µM* | ? | ? | -2.2 | -36.4%
CC1(C(=O)NC2CCCC2)CCC(=O)N1CCc1c[nH]c2ccccc12 (stereo not given) | . | -2.2% | i | 9.2% | . | -4.7%
Cc1cc(C)c2oc(-c3cccc(NC(=O)c4ccc(Br)o4)c3)nc2c1 | . | -18.6% | i | 12.9% | . | -2.1%
CCOC(=O)c1c(C)n(C)c2ccc(OCC(O)CN3CCCCCC3)cc12 (stereo not given) | -7.9% | -16.1% | 17.8µM* | -30.5% | 7.9 | -35.8%
C=CC(=O)N1c2ccccc2Sc2ccc(NC(=O)OCC)cc21 | -11.0% | 15.8µM* | ? | ? | 33.7 | -22.4%
Cc1ccc2nc(N/N=C\c3ccc([N+](=O)[O-])o3)nc(-c3ccccc3)c2c1 | -0.5% | -4.8% | 11.2µM* | ? | -98.9* | -5.1%
CC1CCc2c(sc(NC(=O)c3ccco3)c2C(=O)O)C1 (stereo not given) | -3.8% | -12.6% | i | -0.5% | -18.5 | 4.6%
CO[C@H]1/C=C\O[C@@]2(C)Oc3c(C)c(O)c4c(O)c(c(C=NN5CCN(C6CCCC6)CC5)c(O)c4c3C2=O)NC(=O)C(C)=CC=C[C@H](C)[C@H](O)[C@@H](C)[C@@H](O)[C@@H](C)[C@H](OC(C)=O)[C@H]1C | . | 11.2µM* | . | 5.44µM* | . | -41.0%

Screens: PubChem, National Center for Advancing Translational Sciences (NCATS)
